SNCA viab count: reduces viability of HEK-293 SNCA reporter cells; HEK-293-SNCA-luc viability, GF-AFC fluorescence, 24 h; Potency, µM (titrated, usually from 57.1 µM), for inactives: at the top dose activity change, negative = cytotoxicity, most hits filed as cytotoxic; actives 0.12% (n = 150,000);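 also: potency is read from the fitted curve at half-maximal effect; 0% = DMSO-treated cells and -100% = medium-only wells without cells; nearly all actives have a fitted effect of over 30% in size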
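Cytotoxicity counterscreen: after 24 h compound treatment of genome-edited SNCA-luciferase HEK-293 cells, live-cell protease substrate GF-AFC read by fluorescence after 30 min; activity scaled between DMSO (0%) and medium-only (-100%), curves Hill-fitted.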
SNCA expr inhib: reduces expression of the alpha-synuclein gene; HEK-293 SNCA-luciferase knock-in, luminescence, 24 h; Potency, µM (doses to about 57.2 µM), for inactives: at the highest dose activity change, negative = inhibition, hits mostly inhibitors; actives 0.17% (n = 140,000); AID 1671194;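 also: potency is read from the fitted curve at half-maximal effect; plate controls were DMSO cells for no effect and cell-free wells for full effect; nearly all actives have a fitted effect of over 45% in size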
IP6K1 inh: IP6K1 kinase inhibition | Q92551 | IP6K1 kinase, ADP-Glo luminescence, 2 h; active compounds read low | activity change, % (series mostly up to about 58 µM) | actives 0.81% (n = 140,000) | AID 1645851; in the data active = activity change below about -25%; also: % is scaled to controls: 0 for no effect and ±100 for the full control effect
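ADP-Glo luminescence measures ADP made by human IP6K1 during a 2 h RT reaction with ATP/IP6 (mix at 1.3 mM/130 uM); top library doses 57.5 and 19.1 uM final.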
KDM5B inh: inhibitors of human KDM5B histone demethylase; AID 1347165; actives 2.6% (n = 220,000); Potency, µM (top dose mostly 57.7 µM), actives largely listed as inhibitors; Q9UGL1; KDM5B demethylase, FDH-coupled NADH fluorescence (FDH is formaldehyde dehydrogenase); also: potency is read from the fitted curve at half-maximal effect; 0% is about no effect; nearly all actives have a fitted effect of over 70% in size
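Here, H3K4me3 peptide (12.5 µM in substrate mix) is demethylated by KDM5BΔAP, 200 nM final, after 10 min compound exposure. Formaldehyde product is coupled through FDH (0.25 U/mL in mix) to NADH fluorescence; 30-min ΔRFU feeds dose-response curves.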
* marks the source's active call; other numbers are inactive results; i = inactive; ? = inconclusive; . = no result shown; ! = not confirmed by another sample; [ ] = dose if it differs, or a comment. Only some compounds are listed: those with a hit (about 2.8% of all), similar ones and a draw of the others. Unless noted, calls follow the shape of the dose curve; as a rule, active = well fitted curve in the direction sought with a large enough effect; inconclusive = small, poorly fitted or top-dose-only effect, or another doubt; inactive = no such curve, though single readings can be large; an effect the other way counts as inactive or inconclusive.

SMILES	SNCA viab count	SNCA expr inhib	IP6K1 inh	KDM5B inh
O=C(c1cc2c(s1)CCCC2)N1CCc2c(nc3cc(-c4ccccc4)[nH]n3c2=O)C1	-2.4%	0.7%	29.7	i
C=C1C(=O)O[C@@H]2/C=C(\C)C(=O)/C=C/[C@](C)(O)C[C@@H](OC(=O)C(C)C)[C@@H]12	9.27µM*	.	-1.1	.
COc1ccc(Nc2ncc(-c3ccccc3OC)c3c2OCC3)cc1	?	38.3%[87.6 µM]	-8.0	35.5µM*
CCOC(=O)[C@@H]1CN([S+](=O)([O-])Cc2ccccc2)[C@H]2c3cccc(F)c3O[C@@H]12	.	.	10.0	.
Cc1ccc(C(=O)N2CCCN(c3cc(-c4ccc(C)c(C)c4)[nH]n3)CC2)cc1C	-18.7%	-21.3%	-1.7	?
CC(=O)c1ccc(NC(=O)C(C)Sc2nc3nc(C)cc(C)c3c(=O)[nH]2)cc1 (stereo not drawn)	.	.	.	i
COC[C@@H]1CN(c2ncccn2)C[C@H]1C(=O)NCC(F)(F)F	-7.8%	-13.8%	0.0	20µM*
COc1ccc2[nH]c3c(c2c1)CCNC31CCN(C(=O)C2CCOCC2)CC1	-3.7%[12.5 µM]	-7.8%	18.8	22.4µM*
O=CN1CCN(C(C(=O)O)c2c[nH]c3cc(Br)ccc23)CC1 (stereo not drawn)	.	.	.	i
CN(C)C[C@@H]1CN(c2ncccn2)C[C@H]1NC(=O)c1ccc2[nH]ccc2c1	3.3%	7.1%	-0.7	31.6µM*
Cc1cccc(NC(=O)C2Cc3ccc(C)cc3S2)c1 (stereo not drawn)	.	.	.	i
COC(=O)[C@@H]1Cc2nc[nH]c2CN1Cc1ccc([N+](=O)[O-])cc1	3.7%[87.6 µM]	-26.8%[87.6 µM]	25.5	28.2µM*
CCOC(=O)CCNC(=O)N1CCc2c(nc3cc(-c4ccccc4)[nH]n3c2=O)C1	1.2%	4.8%	15.9	28.2µM*
NC(=O)C1CCCN(Cc2ccc(-c3cnc4c(OCc5ccccc5)nccn34)cc2)C1 (stereo not drawn)	-6.8%	102.7%	-0.4	28.2µM*
COc1cc(NC(=O)c2cc(S(=O)(=O)N3CCCCC3)c[nH]2)cc(OC)c1OC	.	.	.	i
Cc1oc(-c2ccccc2)nc1C(=O)NCc1ccccc1	.	.	.	i
CNC(=O)c1cc(Br)cn2ccnc12	9.6%[87.6 µM]	1.7%[87.6 µM]	3.4	35.5µM*
CC(C)(C)c1ccc(CCC2OCC(C[N+]3(C)CCCCC3)O2)cc1 (stereo not drawn)	.	.	.	i
CN1CCOc2c(C(=O)NCc3cccnc3)cc(-c3ccc(O)c(F)c3)cc21	-0.4%[87.6 µM]	6.7%[87.6 µM]	-16.2	?
Cc1cc(C)n2nc(C)c(C(=O)N3CCCC(c4cccc(C(=O)O)c4)C3)c2n1 (stereo not drawn)	-4.0%	-13.5%	-9.1	31.6µM*
COc1cc(-c2ccnc3nc(Cc4ccc(F)cc4)nn23)cc(OC)c1OC	?	?	3.1	?
Cc1ccc(NC(=O)c2cc3n(n2)CC(c2ccc(Cl)cc2)OC3)cc1 (stereo not drawn)	0.7%	-21.3%	7.4	20µM*
O=C(Nc1nc2ccc(F)cc2s1)c1nc(S(=O)(=O)Cc2ccccc2F)ncc1Cl	?	?	-39.7*	?
O=C(NCc1nnc2ccc(-c3ccc(F)cc3)nn12)c1ccc(Cl)s1	-26.0%	-18.3%	4.6	28.2µM*
Cc1ccc(NC(=O)c2cc(=O)c3ccc(C)c(C)c3o2)cc1C	.	.	.	i
SMILES	SNCA viab count	SNCA expr inhib	IP6K1 inh	KDM5B inh
CCc1ccc(N2CC(c3noc(-c4ccc(N(C)C)cc4)n3)CC2=O)cc1 (stereo not drawn)	0.2%	-15.5%	32.9	31.6µM*
O=C(O)Cn1ccc2cc(OCC3CCN(C(=O)COc4ccccc4)CC3)cnc21	2.1%[87.6 µM]	-13.9%[87.6 µM]	-7.8	35.5µM*
COc1cccc(Nc2nc(-c3ccc(CNC(C)=O)s3)cs2)c1	.	.	.	i
O=C(CCCc1ccccc1)NC1CCN(c2cc(-c3ccccc3)[nH]n2)CC1	7.2%	4.7%	32.2	i
Cc1cc(C(=O)Nc2ccc3c(c2)CCC3)c(C)s1	.	.	.	i
COc1ccc(-c2cc(N3CCCC(NC(=O)c4cccc(N(C)C)c4)C3)n[nH]2)cc1 (stereo not drawn)	-18.3%	26.0%	0.0	28.2µM*
c1nc2nc(Nc3ccc(N4CCOCC4)cc3)nc(NC3CCCCC3)c2[nH]1	?	?	-41.2*	.
Cc1ncsc1CN1CCCCC1c1nc(CCOCC2CC2)no1 (stereo not drawn)	1.5%	-32.8%	41.9	17.8µM*
Cc1ccc(/C=C/c2nc3ccccc3n2S(=O)(=O)c2ccc(Br)cc2)cc1	-8.0%	?	1.1	?
